We go through 21 molecules from PubChem BioAssay (NCI).

Compounds without any hit were thinned out: in the full panel of roughly 79,000, 15% have a hit. Values without a mark were called inactive. The source made the active and inactive calls. Cut-off read from the data, not from the text of the source: active = growth inhibition above about 70%; inactive = the rest.

Assay [1] is described as follows: NCI Yeast Anticancer Drug Screen. Data for the rad50 strain (AID 155).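 Note: 0% = growth of vehicle-only cultures of the same strain.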 The settings on record: S. cerevisiae rad50 strain growth inhibition; at 50.0 µM; active compounds read high. In short, it runs like this:
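DNA repair mutant yeast, compound exposure, growth read-out; inhibition is taken relative to vehicle.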

The nature of assay [2]: NCI Yeast Anticancer Drug Screen. Data for the mec2-1 strain (AID 157). The settings on record: S. cerevisiae mec2-1 strain, at 50.0 µM, active compounds read high. The gist of the method: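 Vehicle-treated cultures served as reference for growth inhibition of compound-exposed mec2-1 yeast.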
Assay [3] is described as follows: NCI Yeast Anticancer Drug Screen. Data for the sgs1 mgt1 strain (AID 161).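 Note: 0% = growth of cultures given vehicle only.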 The note with it: S. cerevisiae sgs1 mgt1 strain, at 50.0 µM, active compounds read high. The gist of the method: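 Inhibition of yeast growth, normalised to vehicle-treated controls, is reported for a strain bearing genetic alterations in DNA damage repair.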
Assay [4] can be described thus: NCI Yeast Anticancer Drug Screen. Data for the cln2 rad14 strain (AID 165).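 Note: 0% = growth equal to vehicle treated cultures.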 The settings on record: S. cerevisiae cln2 rad14 strain, at 50.0 µM, active compounds read high. In short, it runs like this:
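Each compound was tested on cln2 rad14 yeast. Inhibition of growth was calculated against vehicle-exposed controls.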

A short description of assay [5]: NCI Yeast Anticancer Drug Screen. Data for the bub3 strain (AID 167). The note with it: S. cerevisiae bub3 mutant strain, at 50.0 µM, active compounds read high. The gist of the method:
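In this screen, a yeast mutant lacking normal mitotic checkpoint function is challenged with compound. Relative growth versus vehicle gives the inhibition value.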

A short description of assay [6]: NCI Yeast Anticancer Drug Screen. Data for the mlh1 rad18 strain (AID 175). The settings on record: S. cerevisiae mlh1 rad18 strain growth inhibition; at 50.0 µM; active compounds read high. In short, it runs like this:
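Vehicle-treated cultures served as the reference for growth inhibition in a yeast strain carrying DNA damage repair alterations exposed to each compound.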

On to `CCCCCCCCCCCCCCCCC(=O)O`, for which the growth inhibition in assay [1] is -12.9%; in assay [2], -15.8%; in assay [3] it was -22.6%; in assay [4], -27.8%; in assay [5], 16.8%; in assay [6], -7.85%.
As for `O=C(O)CSc1ccc2c3c(cccc13)C(=O)c1ccccc1-2`, the growth inhibition in assay [1] was -9.9%; in assay [2] it was 27.4%; in assay [3], 7.95%; in assay [4] it was 26%; in assay [5] it was 56.8%; in assay [6], 3.1%.
On to `O=C(CCBr)NC(=O)OC/C=C\c1ccccc1`, for which the growth inhibition in assay [1] is 7.7%; in assay [2], 34.8%; in assay [3] it was 12.2%; in assay [4], 8%; in assay [5], 5.1%; in assay [6] it was 15.2%.
Regarding `O=C(c1ccncc1)c1c(Cc2ccccc2)ccc2ccccc12`, the growth inhibition in assay [1] was -0.3%; in assay [2], -0.65%; in assay [3], -9.25%; in assay [4], -4%; in assay [5], 5.45%; in assay [6] it was -1.35%.
With `COC(=O)C(=O)C(C(=O)C(=O)Nc1cc(C)ccc1C)c1nc2ccccc2[nH]c1=O` (stereo unspecified), the growth inhibition in assay [1] was 13%; in assay [2], -11.9%; in assay [3] it was 14.4%; in assay [4], 21.1%; in assay [5], -13.7%; in assay [6], 9.4%.
On to `NC(Cc1ccsc1)C(=O)O` (stereo unspecified), for which the growth inhibition in assay [1] was 0.15%; in assay [2] it was 10.7%; in assay [3], -22.7%; in assay [4] it was -45.2%; in assay [5], 20.5%; in assay [6], -30.8%.
`COC1(OC)C2(Cl)C(Cl)=C(Cl)C1(Cl)C1CCCCCC12` (stereo unspecified): the growth inhibition was -4.95% in assay [1]; 2.8% in assay [2]; 1.85% in assay [3]; -60.7% in assay [4]; -8.4% in assay [5]; 8.15% in assay [6].
For the molecule `CCOC(=O)c1ccc(N2C(=O)C(Cl)(c3ccccc3)C2c2ccco2)cc1` (stereo unspecified), the growth inhibition is 16.2% in assay [1]; 9.85% in assay [2]; -1.65% in assay [3]; 9.1% in assay [4]; 12.4% in assay [5]; 10.5% in assay [6].
Consider `CCOC(=O)c1c(-c2ccccc2)nn(CC(N)=O)c1CO`, for which the growth inhibition in assay [1] is -15.9%; in assay [2], -5.15%; in assay [3], 10.4%; in assay [4] it was 23.1%; in assay [5] it was 18.2%; in assay [6], -10.7%.
On to `O=C1C(Cl)C(c2cccc(O)c2)N1n1cnc2ccccc2c1=O` (stereo unspecified), for which the growth inhibition in assay [1] was -25.1%; in assay [2], -4.15%; in assay [3] it was -7.5%; in assay [4] it was -8%; in assay [5], -19.4%; in assay [6] it was -0.95%.
With `CC(C)C(C)(O)CO` (stereo unspecified), the growth inhibition is -21.9% in assay [1]; 1.75% in assay [2]; -1.2% in assay [3]; 16.8% in assay [4]; -6.2% in assay [5]; -13.7% in assay [6].
`N#Cc1nn(CCCl)c(=O)c2ccccc12`: the growth inhibition in assay [1] was 28.7%; in assay [2], 17.9%; in assay [3] it was 10%; in assay [4] it was 12.2%; in assay [5], 12.2%; in assay [6], 15.4%.
As for `NCC(O)c1cc(I)c(Oc2ccc(O)cc2)c(I)c1` (stereo unspecified), the growth inhibition in assay [1] was 7.65%; in assay [2] it was -19.8%; in assay [3], -22.6%; in assay [4], 12.3%; in assay [5] it was -1.35%; in assay [6], -11.5%.
In the case of `C1CSCC2(COC2)CS1`, the growth inhibition is 13% in assay [1]; 13.6% in assay [2]; -9.65% in assay [3]; 5% in assay [4]; -1.55% in assay [5]; 14.2% in assay [6].
`CC/C(C)=C1\OC(=O)C(C)C(O)C(Cc2cccnc2)NC(=O)C(NC(=O)c2ncccc2O)C(C)OC1=O` (stereo unspecified): the growth inhibition in assay [1] was -4.45%; in assay [2], 3.7%; in assay [3] it was 0.45%; in assay [4], -10.4%; in assay [5] it was -3%; in assay [6], -14.9%.
Regarding `Cc1ccccc1-n1c(SCC(=O)NC(=O)Nc2cccc(Cl)c2)nc2c(Br)cc(Br)cc2c1=O`, the growth inhibition is -22.9% in assay [1]; -5.5% in assay [2]; 0.1% in assay [3]; -16.1% in assay [4]; -12.6% in assay [5]; -2.75% in assay [6].
`COc1ccc(N=C(C)c2c(O)n(-c3ccccc3)[nH]c2=O)cc1`: the growth inhibition in assay [1] was 98.8% (active); in assay [2] it was 97.5% (active); in assay [3], 99.2% (active); in assay [4] it was 99.1% (active); in assay [5], 98.8% (active); in assay [6], 98.5% (active).
As to `C[C@]12CC[C@@H]3c4ccc(OP(=O)(O)O)cc4CC[C@H]3[C@@H]1CCC2=O`, the growth inhibition was -7% in assay [1]; 4.9% in assay [2]; -22.7% in assay [3]; -23.9% in assay [4]; -24.6% in assay [5]; -14.1% in assay [6].
For the molecule `CCn1c(=O)c(C#N)c2n(CC)c3cc(C)c(C)cc3n2c1=O`, the growth inhibition in assay [1] was -13.5%; in assay [2], -2.9%; in assay [3], -11%; in assay [4], -24.2%; in assay [5], -31.3%; in assay [6] it was -20.4%.
As for `C=CCN1C(=O)c2ccccc2C1=O`, the growth inhibition in assay [1] was 24.3%; in assay [2] it was -3.2%; in assay [3], 11.6%; in assay [4], 6.85%; in assay [5], 22.6%; in assay [6], 21.6%.
Regarding `CC(=O)Nc1ccc2oc(=O)ccc2c1`, the growth inhibition in assay [1] was -19.2%; in assay [2], -12.7%; in assay [3], -15.4%; in assay [4] it was -0.5%; in assay [5], -4.2%; in assay [6], -11.1%.
